In one assay the target is Albumin (Bos taurus) (UniProt P02769). Briefly: compounds binding labelled BSA control protein – biochemical, small-molecule microarray, Alexa647 label, 635/667 nm fluorescence, artefact control for SMM control protein annotation, profiling panel (AID 1118).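 Further: score merges 667 nm emission intensity and signal-to-noise per printed compound spot.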 The conditions noted are these: BSA-A647 binding, fluorescence 635 nm, higher = more signal.
A short description of assay [1]: probe aXIP binding to arrayed compounds – biochemical, NeuroSMM set, 635/667 nm fluorescence, primary screen (AID 1119).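 Further: probe is the protein aXip251-270 applied at 1 µg/mL to compound-printed slides; binding of probe to printed compounds measured as 667 nm fluorescence plus signal to noise.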 The conditions noted are these: small-molecule microarray, higher = more signal, called active from +8 up or from −8 down.
Assay [2] can be described thus: probe aNOTCH3 binding on compound microarray – biochemical, small-molecule microarray, 635/667 nm fluorescence, primary screen (AID 1120).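 Further: probe is a biotin-tagged antibody raised against NOTCH3 rather than NOTCH3 protein; score merges spot fluorescence near 667 nm with spot signal to noise.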 As to conditions: higher = more signal.
A short description of assay [3]: probe aNOTCH2 binding on compound microarray – biochemical, small-molecule microarray, 635/667 nm fluorescence, primary screen (AID 1121).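 Further: score merges feature fluorescence read at 667 nm with its signal to noise.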 As to conditions: higher = more signal.
The target in assay [4] is Carbonic anhydrase 2 (Homo sapiens) (UniProt P00918). Briefly: compounds binding carbonic anhydrase 2 – biochemical, small-molecule microarray, Alexa647-labelled CAII, profiling panel (AID 1122). The conditions noted are these: CAII-A647 binding fluorescence, higher = more signal.
The nature of assay [5]: COS7 lysate on small-molecule microarray, probe aHis, 635 nm (AID 1123).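 Further: z-score combines 667nm fluorescence intensity with signal-to-noise per printed compound spot.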 As to conditions: COS7 cell lysate, fluorescence, higher = more signal.
A short description of assay [6]: probe aLAP1 signal on lysate-treated microarray – cell lysate, small-molecule microarray, COS7 lysate, primary screen (AID 1124).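 Further: lysate comes from COS7 cells expressing LAP1 and is applied at 0.3 µg/mL; score merges spot fluorescence near 667 nm with signal-to-noise over triplicate slides.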 The conditions noted are these: probe aLAP1, fluorescence, higher = more signal.
Another assay has as its system Sam68 (KHDRBS1). Briefly: compounds binding KHDRBS1 protein – biochemical, small-molecule microarray, 635 nm fluorescence, primary screen (AID 1125).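 Further: score merges 667 nm channel intensity with signal to noise over triplicate slides.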 As to conditions: higher = more signal.
For assay [7], the system named is Chordin-like protein 2 (CHRDL2). Briefly: compounds binding chordin-like 2 – biochemical, small-molecule microarray, 635 nm fluorescence, primary screen (AID 1126).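 Further: printed compound slides probed with Chrdl2 protein at 4 µg/mL for 1 h at 4 C; score merges 667 nm emission intensity with signal to noise over three replicate slides.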 The conditions noted are these: fluorescence 635 nm, higher = more signal.
In assay [8] the target is Concanavalin-A (Canavalia ensiformis) (UniProt P02866). Briefly: compounds binding concanavalin A lectin – biochemical, small-molecule microarray, Alexa647 label, 635 nm, artefact control for SMM control protein annotation, primary screen (AID 1127).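 Further: z combines 667 nm emission intensity with signal-to-noise across three replicate slides.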 As to conditions: ConA-A647 binding fluorescence, higher = more signal.
Sequence of Concanavalin-A (Canavalia ensiformis) (P02866 whole entry, looked up): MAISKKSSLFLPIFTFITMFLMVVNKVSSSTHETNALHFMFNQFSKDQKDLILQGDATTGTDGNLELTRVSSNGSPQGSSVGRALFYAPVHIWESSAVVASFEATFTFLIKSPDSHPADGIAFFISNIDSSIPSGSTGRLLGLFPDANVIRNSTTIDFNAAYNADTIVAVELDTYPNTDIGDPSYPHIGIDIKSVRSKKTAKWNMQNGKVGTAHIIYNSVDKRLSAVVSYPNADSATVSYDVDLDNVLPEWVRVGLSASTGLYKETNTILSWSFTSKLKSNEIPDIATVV
Assay [9] can be described thus: compounds binding Alexa647 anti-His antibody – biochemical, small-molecule microarray, 635 nm fluorescence, artefact control for SMM control protein annotation, primary screen (AID 1128).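 Further: score merges feature fluorescence with signal-to-noise for each printed compound spot.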 The conditions noted are these: higher = more signal.
Assay [10] concerns Human papillomavirus type 1a E7 protein (residues 1-88). Briefly: HPV1a E7 small-molecule binders, primary screen, biochemical, small-molecule microarray, residues 1-88, 635 nm (AID 1129). As to conditions: small-molecule microarray binding, fluorescence 635 nm; higher = more signal.
The target in assay [11] is Focal adhesion kinase 1 (Homo sapiens) (UniProt Q05397). Description: PTK2 protein binding on printed compound slides – biochemical, small-molecule microarray, 635/667 nm fluorescence, BSA, DTT, primary screen (AID 1130).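 Further: composite of spot emission at 667 nm and signal to noise over triplicate slides.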 The conditions noted are these: 635 nm fluorescence, higher = more signal.
Sequence of Focal adhesion kinase 1 (Homo sapiens) (Q05397 whole entry, looked up): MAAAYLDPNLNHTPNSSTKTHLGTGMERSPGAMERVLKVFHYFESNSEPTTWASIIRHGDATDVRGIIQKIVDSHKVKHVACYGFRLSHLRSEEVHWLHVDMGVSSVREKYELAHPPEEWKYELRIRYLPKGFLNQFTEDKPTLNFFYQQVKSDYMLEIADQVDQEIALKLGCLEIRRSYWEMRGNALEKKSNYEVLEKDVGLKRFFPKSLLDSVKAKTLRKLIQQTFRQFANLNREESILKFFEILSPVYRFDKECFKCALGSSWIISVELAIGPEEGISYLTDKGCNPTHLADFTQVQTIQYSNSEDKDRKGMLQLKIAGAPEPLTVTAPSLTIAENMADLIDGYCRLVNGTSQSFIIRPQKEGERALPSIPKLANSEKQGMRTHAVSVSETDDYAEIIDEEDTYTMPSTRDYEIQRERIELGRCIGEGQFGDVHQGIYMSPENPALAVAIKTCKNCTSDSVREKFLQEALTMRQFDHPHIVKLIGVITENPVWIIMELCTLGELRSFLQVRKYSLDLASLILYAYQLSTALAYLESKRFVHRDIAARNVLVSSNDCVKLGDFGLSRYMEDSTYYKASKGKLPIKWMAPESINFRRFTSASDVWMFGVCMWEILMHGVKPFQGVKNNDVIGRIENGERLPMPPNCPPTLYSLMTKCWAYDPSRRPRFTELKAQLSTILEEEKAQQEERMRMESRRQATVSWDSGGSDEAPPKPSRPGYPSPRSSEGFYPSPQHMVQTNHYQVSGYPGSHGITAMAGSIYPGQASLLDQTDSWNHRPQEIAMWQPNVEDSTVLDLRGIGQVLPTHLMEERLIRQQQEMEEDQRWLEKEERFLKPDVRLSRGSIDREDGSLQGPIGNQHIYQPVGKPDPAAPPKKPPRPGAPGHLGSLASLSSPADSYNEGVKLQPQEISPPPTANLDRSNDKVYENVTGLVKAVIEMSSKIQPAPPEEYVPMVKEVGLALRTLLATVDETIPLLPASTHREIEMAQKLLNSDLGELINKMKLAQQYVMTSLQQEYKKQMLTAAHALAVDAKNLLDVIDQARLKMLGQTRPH
For assay [12], the system named is Fibrinogen (Alexa647-labelled). Description: Alexa647-fibrinogen binding to printed small molecules – biochemical, small-molecule microarray, 635/667 nm fluorescence, artefact control for SMM control-protein annotation, profiling panel (AID 1131).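 Further: z-score merges 667 nm fluorescence with per-spot signal-to-noise over triplicate slides.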 The conditions noted are these: fibrinogen-A647 binding fluorescence, higher = more signal.
The target of assay [13] is Follistatin (Homo sapiens) (UniProt P19883). Description: FST protein binding to printed compounds – biochemical, small-molecule microarray, 635/667 nm fluorescence, primary screen (AID 1132). As to conditions: 635 nm fluorescence, higher = more signal.
Sequence of Follistatin (Homo sapiens) (P19883 whole entry, looked up): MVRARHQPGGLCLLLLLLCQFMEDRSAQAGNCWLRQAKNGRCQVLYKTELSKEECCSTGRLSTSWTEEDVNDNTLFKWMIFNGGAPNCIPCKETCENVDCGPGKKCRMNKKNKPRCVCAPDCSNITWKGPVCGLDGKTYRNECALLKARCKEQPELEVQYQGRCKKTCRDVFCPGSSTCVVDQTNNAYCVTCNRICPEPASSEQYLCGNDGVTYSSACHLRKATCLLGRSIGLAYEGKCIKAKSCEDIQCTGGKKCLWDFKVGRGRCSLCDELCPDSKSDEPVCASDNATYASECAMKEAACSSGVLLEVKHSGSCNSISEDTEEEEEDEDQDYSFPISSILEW
Assay [14] has as its target Fibroblast growth factor 2 (Homo sapiens) (UniProt P09038). Briefly: basic fibroblast growth factor binding to printed compounds – biochemical, small-molecule microarray, 635/667 nm fluorescence, primary screen (AID 1133). As to conditions: FGF2, fluorescence 635/667, higher = more signal.
Assay [15] in a line: JC-1 mitochondrial potential readout, lung cancer cells – cell-based, A549, JC-1 fluorescence, basal, 24 h, 100 nL, profiling panel (AID 1138).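 Further: A549 lung adenocarcinoma cells under basal conditions with no added stimulus; test concentration not given here.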 The conditions noted are these: higher = more signal.
For a further assay, the system named is Lefty1. Briefly: Lefty1 protein binding to printed compounds – biochemical, small-molecule microarray, 635/667 nm fluorescence, primary screen (AID 1139). As to conditions: fluorescence 635/667, higher = more signal.
In assay [16] the test system is wheat germ agglutinin (Triticum aestivum), Alexa647-labelled. Description: Alexa647-WGA lectin binding to printed small molecules – biochemical, small-molecule microarray, 635/667 nm fluorescence, artefact control for SMM control-protein annotation, profiling panel (AID 1140).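 Further: score merges 667 nm feature emission with signal to noise over triplicate slides.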 As to conditions: WGA-A647 binding, 635 nm fluorescence, higher = more signal.
Assay [17] deals with Luciferin 4-monooxygenase (Photinus pyralis) (UniProt P08659). Description: inhibition of purified Photinus pyralis luciferase – biochemical, luminescence, purified enzyme, 2006 set, primary screen (AID 1141).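 Further: cell-free assay with purified firefly luciferase at 100 ng per well in PBS; test concentration not given here.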 As to conditions: purified firefly luciferase, SteadyGlo luminescence, 30 min; higher = more signal, called active from +8 up or from −8 down.
Sequence of Luciferin 4-monooxygenase (Photinus pyralis) (P08659 whole entry, looked up): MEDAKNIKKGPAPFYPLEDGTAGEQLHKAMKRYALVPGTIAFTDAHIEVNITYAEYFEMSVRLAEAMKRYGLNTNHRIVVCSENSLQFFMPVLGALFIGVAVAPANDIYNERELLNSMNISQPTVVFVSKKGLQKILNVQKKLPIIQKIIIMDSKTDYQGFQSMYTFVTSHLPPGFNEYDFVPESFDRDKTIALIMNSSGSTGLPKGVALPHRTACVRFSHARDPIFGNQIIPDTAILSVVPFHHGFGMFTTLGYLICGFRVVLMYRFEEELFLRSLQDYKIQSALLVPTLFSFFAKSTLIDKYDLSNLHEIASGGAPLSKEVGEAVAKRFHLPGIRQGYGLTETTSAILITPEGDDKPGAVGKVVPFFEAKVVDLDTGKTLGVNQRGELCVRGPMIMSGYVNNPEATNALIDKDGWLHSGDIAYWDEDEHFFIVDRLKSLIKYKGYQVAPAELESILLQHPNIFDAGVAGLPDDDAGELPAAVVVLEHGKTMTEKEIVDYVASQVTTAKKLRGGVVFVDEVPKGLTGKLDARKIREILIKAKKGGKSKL

Active and inactive are the calls of the source.

Sequence of Fibroblast growth factor 2 (Homo sapiens) (P09038 whole entry, looked up): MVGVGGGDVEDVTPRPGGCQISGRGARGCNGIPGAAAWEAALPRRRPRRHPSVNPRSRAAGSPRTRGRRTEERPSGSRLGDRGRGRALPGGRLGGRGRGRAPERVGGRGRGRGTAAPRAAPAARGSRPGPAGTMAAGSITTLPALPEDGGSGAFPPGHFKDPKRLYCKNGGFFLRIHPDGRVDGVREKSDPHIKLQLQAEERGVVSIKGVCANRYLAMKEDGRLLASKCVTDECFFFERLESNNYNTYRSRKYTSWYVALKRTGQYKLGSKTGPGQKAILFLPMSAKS
Sequence of Albumin (Bos taurus) (P02769 whole entry, looked up): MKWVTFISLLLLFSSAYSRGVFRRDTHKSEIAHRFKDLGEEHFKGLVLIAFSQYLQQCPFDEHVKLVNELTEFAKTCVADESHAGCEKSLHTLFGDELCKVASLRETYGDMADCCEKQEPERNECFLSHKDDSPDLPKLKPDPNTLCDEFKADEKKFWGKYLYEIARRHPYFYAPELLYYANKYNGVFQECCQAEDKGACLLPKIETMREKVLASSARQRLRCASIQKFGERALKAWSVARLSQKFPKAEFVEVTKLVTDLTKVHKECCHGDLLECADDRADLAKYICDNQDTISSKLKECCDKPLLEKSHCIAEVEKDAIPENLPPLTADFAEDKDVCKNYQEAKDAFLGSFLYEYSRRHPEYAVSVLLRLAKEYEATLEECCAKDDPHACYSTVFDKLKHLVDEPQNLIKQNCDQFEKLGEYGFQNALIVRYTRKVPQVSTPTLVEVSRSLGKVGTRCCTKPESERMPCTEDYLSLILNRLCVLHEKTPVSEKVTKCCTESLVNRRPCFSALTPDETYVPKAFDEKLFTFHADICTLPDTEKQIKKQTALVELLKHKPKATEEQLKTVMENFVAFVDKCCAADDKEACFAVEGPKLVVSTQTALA

Consider `C=C(C)C1CN([C@H](CO)c2ccccc2)C(=O)/C1=C\c1ccccc1` (stereo not given in full), for which the composite z-score is 0.252 with Albumin (Bos taurus); -0.0647 in assay [2]; -0.0741 in assay [3]; 0.158 in assay [4]; -0.574 in [5]; 0.027 in [6]. In addition, the composite z-score in the assay with Sam68 (KHDRBS1) was 0.168; in assay [7], 0.467; in assay [8], 0.0006; in assay [9], -0.288; in [10] it was 0.145; in assay [11], -0.234. Further, the composite z-score in assay [12] was 0.237; in [13], 0.803; in assay [14], 1.14; in the assay on Lefty1 it was -0.0605; in [16], 0.726. Moreover, the composite Z-score in assay [1] is -0.137 (inactive). For the same compound, the z-score in assay [15] is -1.06; in assay [17], 0.264 (inactive).
For the compound `COC(=O)[C@@]1(Cc2ccc(F)cc2)[C@H]2c3cc(C(=O)N4CCCC4)n(C[C@H](O)CO)c3C[C@H]2CN1C(=O)c1ccccc1`, the composite z-score worked out at 1.13 with Albumin (Bos taurus); 0.591 in assay [2]; 0.678 in assay [3]; 0.844 in assay [4]; 2.88 in assay [5]; 1.23 in [6]. Also, the composite z-score in the assay with Sam68 (KHDRBS1) is 0.208; in assay [7], 0.0578; in assay [8], 0.779; in assay [9], 1.09; in assay [10] it was 1.09; in [11], -0.0554. In addition, the composite z-score in [12] was 1.01; in assay [13], -0.266; in assay [14], -0.157; in the assay with Lefty1, -0.472; in assay [16], 0.883. Further, the composite Z-score in assay [1] was 0.133 (inactive). Also, the z-score in assay [15] is 0.226; in assay [17] it was 2.19 (inactive).
Consider `Cc1ccc(S(=O)(=O)N2[C@@H](c3ccccc3)C(C(=O)O)=CC[C@H]2c2ccc(F)cc2)cc1`, for which the composite z-score with Albumin (Bos taurus) was 0.458; in [2], -0.0044; in assay [3] it was -0.116; in assay [4], 0.893; in assay [5] it was 3.31; in [6], 1.72. For the same compound, the composite z-score was 1.18 in the assay on Sam68 (KHDRBS1); -1.09 in assay [7]; -0.177 in assay [8]; 0.686 in [9]; 1.29 in [10]; 0.779 in assay [11]. For the same compound, the composite z-score in [12] is 1.13; in assay [13], 0.164; in assay [14] it was -1.34; with Lefty1, 1.36; in assay [16] it was 1.05. For the same compound, the composite Z-score in [1] was 0.615 (inactive). In addition, the z-score was -0.679 in [15] and 2.52 (inactive) in assay [17].
On to `C=C(C(=O)CC[C@@H](OC(=O)c1ccccc1-c1ccccc1C(=O)O)c1ccc(CO)o1)C(C)C`, for which the composite z-score with Albumin (Bos taurus) was -0.41; in assay [2], -0.0858; in [3], -0.112; in assay [4], 0.75; in assay [5], 0.163; in assay [6], 0.464. For the same compound, the composite z-score in the assay with Sam68 (KHDRBS1) was 0.754; in assay [7], 0.386; in assay [8], 0.278; in [9] it was 0.546; in assay [10], 0.434; in assay [11], -0.304. The composite z-score in assay [12] came out at 0.876; in assay [13], 1.39; in assay [14], 1.76; in the assay on Lefty1, 1.51; in assay [16], 0.707. The composite Z-score in [1] is 0.0692 (inactive). Also, the z-score was 0.475 in assay [15] and -3.22 (inactive) in [17].
Take `CC(=O)NCCCC[C@@H]1NC(=O)[C@H]2C[C@@H](C(=O)O)[C@@H](c3cccc(OCCO)c3)N2C1=O`: the composite z-score was 0.757 in the assay with Albumin (Bos taurus); 0.348 in assay [2]; -0.0644 in [3]; 0.415 in [4]; 1.05 in [5]; 1.32 in [6]. For the same compound, the composite z-score in the assay on Sam68 (KHDRBS1) turned out to be 1.29; in assay [7], 1.11; in assay [8] it was 0.587; in [9], 0.246; in assay [10], 1.21; in assay [11], 0.398. The composite z-score in assay [12] came out at 0.984; in assay [13] it was 1.29; in assay [14], 1.12; with Lefty1 it was 1.13; in [16] it was 0.946. For the same compound, the composite Z-score in assay [1] is 0.446 (inactive). Also, the z-score in assay [15] is -0.253; in assay [17], 0.102 (inactive).
On to `Cc1cccc([C@H]2C[C@H]3C(Br)=C[C@@]2(CO)C(=O)[C@]32CO2)c1`, for which the composite z-score with Albumin (Bos taurus) was -0.155; in assay [2] it was -0.108; in assay [3] it was -0.147; in [4] it was 0.362; in assay [5], 0.182; in assay [6] it was -0.24. In addition, the composite z-score in the assay on Sam68 (KHDRBS1) was 0.671; in assay [7], -0.15; in assay [8], -0.0472; in [9] it was 0.338; in assay [10], -0.15; in [11], 0.259. The composite z-score is -1.05 in [12]; 0.39 in assay [13]; -0.117 in assay [14]; 0.433 with Lefty1; -0.549 in [16]. In [1], the composite Z-score was -0.288 (inactive). For the same compound, the z-score was -0.843 in assay [15] and 0.75 (inactive) in assay [17].

For the origin of these results see PubChem BioAssay.
